Assays:
Experiment in all cases: PBM binding z-score (relative to random genomic background probes); higher = stronger binding; sequences stand for … in GC…GCGATTGACAGCGTAGAATGAAGG
[1] = test system: RARb homodimer (NR concentration 270 nM)
Outline: (§1)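 Probes were double-stranded and carried 34-nt variable regions with direct-repeat seeds, single-nucleotide variants, half-site ablations and random human genomic background sequences, printed on custom Agilent 4×180K protein-binding microarrays. Arrays were incubated 1 h with ligand-free nuclear receptor dimers in PBS pH 7.4, 2% milk, 0.02% Triton X-100, 1 mM DTT, 0.2 mg/mL BSA and 0.4 mg/ml salmon testes DNA. Antibodies against each partner (one per run) detected binding, and scanned fluorescence was regression-normalized. Binding z-scores use the random background probes as reference.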

[2] = test system: RARg:RXRa (NR concentration 270 nM, RXRa partner concentration 90 nM)
Outline: as §1

[3] = test system: RARg homodimer (NR concentration 270 nM)
Outline: as §1

[4] = test system: RXRa DBDmut IVT, anti-RXR (DBD mutation: RXRa K156A/R161A, NR concentration 90 nM)
Outline: as §1

[5] = test system: RXRa homodimer (NR concentration 180 nM)
Outline: as §1

[6] = test system: THRa:RXRa (NR concentration 90 nM, RXRa partner concentration 90 nM)
Outline: as §1

[7] = test system: THRa homodimer (NR concentration 90 nM)
Outline: as §1

[8] = test system: VDR:RXRa (NR concentration 270 nM, RXRa partner concentration 90 nM)
Outline: as §1

[9] = test system: VDR homodimer (NR concentration 270 nM)
Outline: as §1

Row | Sequence | PBM binding z-score [1] | PBM binding z-score [2] | PBM binding z-score [3] | PBM binding z-score [4] | PBM binding z-score [5] | PBM binding z-score [6] | PBM binding z-score [7] | PBM binding z-score [8] | PBM binding z-score [9]
1 | GCTGCTAGGTCAACAGATGGTCAGCTAAAGCTCG | 2.83 | 4.81 | 4.85 | 1.22 | 2.42 | 2.56 | 0.465 | 1.11 | 0.00157
2 | TCGAGTAGGTTATCAATGGGGCATTCAGCTTTCT | 0.483 | 0.919 | 0.272 | 0.822 | 0.432 | 0.0952 | -0.223 | 0.361 | -0.119
3 | TTACCAAGGTGTAGGTCGTTGATCCCTCTGTAGA | 0.426 | 0.051 | -0.436 | -0.0196 | 0.497 | 0.442 | 0.121 | 0.256 | 0.0922
4 | TCATAGAGGTAAAGGTGAAAGTCGAACGATATGA | 1.69 | 1.9 | 1.52 | 0.528 | 2.39 | 1.67 | -0.473 | 0.788 | -0.362
5 | TAGCCTAGGACATGGGCCAGTATACCACGCGAAC | -0.0727 | -0.00552 | 0.0243 | -0.981 | -0.0222 | 0.476 | 0.11 | -0.512 | -0.526
6 | TCATATAGGTAAACAGGTGAGAGTCCGTAAGTTA | 0.672 | 0.456 | 0.431 | 1.08 | 0.983 | 0.521 | 0.361 | 1.01 | 0.486
7 | GATACTGGGTCAGCTAGAGGCCAGAGTATGGAAA | 2.73 | 5.04 | 3.76 | -0.654 | 1.82 | 1.75 | -0.395 | – | 0.0442
8 | TTACCAAGGTGAAAGGACGTTGATGCACGCCTTG | 0.523 | 0.792 | 0.651 | -0.0859 | 0.819 | 1.36 | 0.386 | 0.0674 | -0.00942

Source: the supplement of paper PMC6555819
